Results: PubChem BioAssay (NCATS)
Inconclusive results are not listed. A call without a number means that no potency is given here. Activity calls are given as the source filed them. Unless noted, the call rests on the fitted dose curve; in most records, active means well fitted curve in the direction sought with a large enough effect; inconclusive means small, poorly fitted or top-dose-only effect, or another doubt; inactive means no such curve, though single readings can be large; an effect the other way counts as inactive or inconclusive.

Tests used:
[1] = Cell Viability - Hek293 (AID 427;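 active means compounds whose dose-response curve shows a full or clear partial loss of cell viability, called from curve shape rather than a numeric limit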;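 further: potency means the concentration at half of the fitted maximal effect; cells exposed to compound for 40 hours at 37 °C before reading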); conditions: qHTS
How it was run: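 HEK293 cells in complete medium were exposed to compound for 40 hr at 37 °C, then cellular ATP was read by CellTiter-Glo luminescence. Data were normalized to DMSO (basal) and 100 uM tamoxifen (100% inhibition), and AC50 came from Hill fits.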

[2] = Cell Viability - SH-SY5Y (AID 544); conditions: SH-SY5Y neuroblastoma cell viability; viability change, negative = cytotoxic: at 92.2 µM (top of the series); further: nearly all actives have a fitted effect of over 55% in size
How it was run: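 Luminescent ATP read-out (CellTiter-Glo) measures loss of viable SH-SY5Y neuroblastoma cells after 40 hr compound exposure at 37 °C. AC50 values derive from standard Hill modelling of qHTS concentration-response data.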

[3] = Cellular Toxicity (caspase-3) SHSY5Y (AID 657); conditions: SH-SY5Y caspase-3 activation, DMSO zero, 10 µM staurosporine = 100%; series mostly up to 91.7 µM
How it was run: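 Luminescent caspase-3/7 readout (aminoluciferin release) in SH-SY5Y cells after 16 h compound exposure in complete medium. Activity scaled between DMSO basal and 10 uM staurosporine as 100%; concentration-response fitted to Hill equation for AC50.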

[4] = Cellular Toxicity (caspase-3) Mesangial (AID 660); conditions: mesangial cells, normalized: DMSO 0%, 100 µM tamoxifen 100%; series mostly up to 91.7 µM;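 further: combined caspase 3 and 7 activity read by Caspase-Glo luminescence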
How it was run: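 Mesangial cells, 1000/well, 5 h settle at 37 °C; compound 16 h, 37 °C; Caspase-Glo 3/7 reagent 20 min RT; luminescence. Norm.: DMSO = 0%, tamoxifen 100 uM = 100%. AC50, Hill fit.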

[5] = Cell Viability - LYMP2-001 (AID 921); conditions: LYMP2-001 lymphoblastoid cell viability; series mostly up to 92.2 µM;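 further: cells exposed to compound for 24 h at 37 °C; nearly all actives have a fitted effect of over 70% in size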
How it was run: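 CellTiter-Glo luminescence (intracellular ATP) after 24 hr compound exposure at 37 C, 2500 lymphoblastoid cells/well in complete medium. AC50 fitted with standard Hill equation; tetraoctylammonium bromide positive control.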

[6] = MultiTox-Fluor Cytotoxicity Assay - LYMP1-002 - Dead Cells (AID 960); conditions: LYMP1-002 lymphoblastoid cells, dead-cell protease fluorescence; series mostly up to 46.1 µM; further: nearly all actives have a fitted effect of over 60% in size
How it was run: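 LYMP1-002 cells 2500/well; 5 hr 37 C pre-incubation; compound 16 hr 37 C; MultiTox-Fluor reagent 60 min RT; dead-cell fluor Ex/Em 485/520. Norm. to DMSO (0%) vs 15 uM tetraoctylammonium bromide (100%); Hill AC50.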

[7] = biological target: Vitamin D3 receptor (Homo sapiens) (UniProt P11473); assay: qHTS assay for small molecule antagonists of vitamin D receptor signaling (AID 588541; calls by dose curve;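 further: receptor activated by calcitriol during compound treatment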); conditions: HEK293T VDR-UAS-bla, beta-lactamase ratio, antagonist mode; series mostly up to 76.7 µM
Chain of Vitamin D3 receptor (Homo sapiens) (P11473 whole entry, looked up): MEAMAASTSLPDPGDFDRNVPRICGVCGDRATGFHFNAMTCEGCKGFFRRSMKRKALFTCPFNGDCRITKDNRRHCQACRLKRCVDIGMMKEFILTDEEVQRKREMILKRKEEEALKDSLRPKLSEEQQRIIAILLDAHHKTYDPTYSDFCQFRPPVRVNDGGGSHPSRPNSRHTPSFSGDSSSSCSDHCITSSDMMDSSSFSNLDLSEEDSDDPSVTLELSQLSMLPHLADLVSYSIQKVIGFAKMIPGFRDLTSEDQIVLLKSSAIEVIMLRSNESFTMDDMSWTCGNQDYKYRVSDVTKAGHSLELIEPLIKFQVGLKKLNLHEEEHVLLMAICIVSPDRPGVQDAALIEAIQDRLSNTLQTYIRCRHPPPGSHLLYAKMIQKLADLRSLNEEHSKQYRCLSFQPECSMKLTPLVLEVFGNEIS
How it was run: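 VDR-UAS-bla HEK293T cells in 2% charcoal-stripped FBS were stimulated with 1-alpha,25-dihydroxyvitamin D3 (3 nM final) plus compound for 16 h at 37 C. The beta-lactamase CCF4 readout was normalized to 50 nM agonist and DMSO, and Hill fits gave IC50.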

[8] = qHTS assay for small molecule agonists of retinoid X receptor alpha signaling (AID 588544; calls by dose curve); conditions: HEK293T RXRa-UAS-bla, beta-lactamase reporter, 18 h; 530 nm emission
[9] = biological target: Retinoic acid receptor RXR-alpha (Homo sapiens) (UniProt P19793); assay: as above; conditions: HEK293T RXRa-UAS-bla, beta-lactamase reporter, 18 h; series mostly up to 76.7 µM
Chain of Retinoic acid receptor RXR-alpha (Homo sapiens) (P19793 whole entry, looked up): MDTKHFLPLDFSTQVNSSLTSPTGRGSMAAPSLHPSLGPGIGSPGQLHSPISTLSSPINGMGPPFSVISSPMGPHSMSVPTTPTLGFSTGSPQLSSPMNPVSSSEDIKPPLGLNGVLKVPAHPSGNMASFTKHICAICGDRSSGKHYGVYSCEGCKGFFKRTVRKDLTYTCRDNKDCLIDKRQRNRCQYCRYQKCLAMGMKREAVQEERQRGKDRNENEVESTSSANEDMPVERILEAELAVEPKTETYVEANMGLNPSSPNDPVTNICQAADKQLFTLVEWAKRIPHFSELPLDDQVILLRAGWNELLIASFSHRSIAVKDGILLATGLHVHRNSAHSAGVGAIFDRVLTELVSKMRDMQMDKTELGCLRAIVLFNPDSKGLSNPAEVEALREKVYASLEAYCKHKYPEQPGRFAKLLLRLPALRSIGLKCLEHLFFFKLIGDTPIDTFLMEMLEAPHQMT

[10] = biological target: Thyroid hormone receptor beta (Homo sapiens) (UniProt P10828); assay: qHTS assay for small molecule antagonists of thyroid hormone receptor beta signaling (AID 588547; active means well fitted inhibition curve with a large enough effect in the signal ratio, with a control signal flat, not every such curve was filed as active; the % refers to the signal ratio;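 further: cells stimulated with 0.4 nM T3 agonist during compound exposure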); conditions: TR-UAS-bla HEK293, beta-lactamase ratio, antagonist mode, 18 h
Chain of Thyroid hormone receptor beta (Homo sapiens) (P10828 whole entry, looked up): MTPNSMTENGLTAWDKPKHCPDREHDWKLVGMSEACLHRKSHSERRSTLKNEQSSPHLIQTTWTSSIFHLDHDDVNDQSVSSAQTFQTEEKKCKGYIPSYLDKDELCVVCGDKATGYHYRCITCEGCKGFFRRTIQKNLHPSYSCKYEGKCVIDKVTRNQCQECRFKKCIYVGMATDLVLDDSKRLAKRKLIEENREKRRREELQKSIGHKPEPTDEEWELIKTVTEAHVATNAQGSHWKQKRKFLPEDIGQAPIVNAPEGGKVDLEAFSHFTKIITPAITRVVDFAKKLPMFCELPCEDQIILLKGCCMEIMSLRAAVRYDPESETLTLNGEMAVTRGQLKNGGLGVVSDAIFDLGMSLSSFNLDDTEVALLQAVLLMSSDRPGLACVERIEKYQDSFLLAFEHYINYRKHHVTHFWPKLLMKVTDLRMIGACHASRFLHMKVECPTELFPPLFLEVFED
How it was run: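 TR-UAS-bla GripTite HEK293 cells in 2% charcoal/dextran FBS medium; compounds 0.59 nM to 92 uM with T3 at 0.4nM final, 18 h at 37 C. Beta-lactamase read by CCF4 fluorescence (460/530 nm); Hill fits gave IC50 and efficacy.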

[11] = biological target: Nuclear receptor ROR-gamma (Homo sapiens) (UniProt P51449); assay: qHTS assay for small molecule antagonists of the retinoid-related orphan receptor gamma (ROR-gamma) signaling pathway (AID 651802); conditions: ROR-gamma antagonist cell reporter assay; series mostly up to 92.2 µM; further: nearly all actives have a fitted effect of over 60% in size; further: potency means the concentration at half of the fitted maximal effect
Chain of Nuclear receptor ROR-gamma (Homo sapiens) (P51449 whole entry, looked up): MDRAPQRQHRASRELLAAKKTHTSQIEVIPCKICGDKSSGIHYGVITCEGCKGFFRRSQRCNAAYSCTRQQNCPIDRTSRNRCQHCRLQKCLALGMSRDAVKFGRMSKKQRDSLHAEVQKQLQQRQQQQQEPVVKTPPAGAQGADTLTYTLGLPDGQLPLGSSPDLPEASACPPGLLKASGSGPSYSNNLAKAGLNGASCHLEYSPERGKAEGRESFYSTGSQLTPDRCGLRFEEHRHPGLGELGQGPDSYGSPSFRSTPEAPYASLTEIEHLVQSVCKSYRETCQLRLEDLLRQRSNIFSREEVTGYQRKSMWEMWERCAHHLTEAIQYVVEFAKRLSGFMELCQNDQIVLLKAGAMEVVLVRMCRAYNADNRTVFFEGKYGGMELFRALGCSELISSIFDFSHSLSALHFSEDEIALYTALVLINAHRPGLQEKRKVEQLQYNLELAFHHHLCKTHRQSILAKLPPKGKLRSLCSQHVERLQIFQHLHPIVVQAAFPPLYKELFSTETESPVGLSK
How it was run: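 CHO, TET-inducible ROR + RORE-LUC reporter, 1536-well qHTS. Compound pinned, doxycycline added, 16hr 37C/5% CO2. ONE-Glo, 30 min RT, luminescence; signal drop scored as antagonism.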

[12] = qHTS assay for small molecule agonists of the antioxidant response element (ARE) signaling pathway measured by Nrf2-dependant transcriptional activity - cell viability counter screen (AID 720653; active means well fitted curve in the direction sought with a large enough effect in the repeat runs; an effect the other way counts as inactive or inconclusive); conditions: ARE-bla HepG2 viability, CellTiter-Glo ATP luminescence, 16 h; stronger effect = lower value
How it was run: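 ARE-bla HepG2 cells treated with compounds for 16 h at 37C; this counter screen measures viability as intracellular ATP by CellTiter-Glo luminescence after 30 min at room temperature.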

[13] = qHTS assay for cell viability of HEK293 cells (AID 743288); conditions: ATP luminescence (CellTiter-Glo), 18 h, stronger effect = lower value; further: nearly all actives have a fitted effect of over 50% in size
How it was run: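 Environmental chemicals tested in qHTS format against parental HEK293 cells; 18 h treatment, 37 C; read-out ATP luminescence (CellTiter-Glo), 30 min RT development.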

[14] = Cell Viability - N2a (AID 540); conditions: N2a mouse neuroblastoma cell viability; activity change, negative = cytotoxicity: at 92.2 µM (top of the series); further: nearly all actives have a fitted effect of over 45% in size
How it was run: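 Luminescent ATP signal (CellTiter-Glo, 20 min at room temperature) served as the viability read-out after N2a cells were treated with compounds for 40 hours at 37 °C. Concentration-response data were fitted to the Hill equation for AC50.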

[15] = Cell Viability - LYMP2-009 (AID 968); conditions: LYMP2-009 lymphoblastoid cell viability; series mostly up to 92.2 µM;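 further: cells exposed to compound for 24 h at 37 °C; nearly all actives have a fitted effect of over 55% in size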
[16] = Cell Viability - LYMP2-006 (AID 978); conditions: LYMP2-006 lymphoblastoid cell viability, qHTS; series mostly up to 92.2 µM;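 further: cells exposed to compound for 24 hours; nearly all actives have a fitted effect of over 60% in size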
How it was run: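 qHTS, 1536-well; 2500 cells/well, 5 hr 37 C; cpd 24 hr 37 C; CellTiter-Glo 30 min RT; luminescence. Tetraoctylammonium bromide pos. ctrl. AC50 via Hill eqn.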

[17] = qHTS assay for small molecule disruptors of the mitochondrial membrane potential - 1 hr assay (AID 651754; calls by dose curve; further: nearly all actives have a fitted effect of over 35% in size; further: potency means the concentration at half of the fitted maximal effect); conditions: series mostly up to 92.2 µM
How it was run: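 HepG2, 2,000 cells/well, overnight attachment; cpd or DMSO 1 hr, 37C/5% CO2; Mito-MPS dye 30 min, 37C; fluorescence monomer (490/535) and aggregate (540/590).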

[18] = qHTS assay for small molecule disruptors of the mitochondrial membrane potential - 5 hr assay (AID 651755; calls by dose curve; further: nearly all actives have a fitted effect of over 40% in size; further: potency means the concentration at half of the fitted maximal effect); conditions: JC-1-type ratio dye; series mostly up to 92.2 µM
How it was run: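 HepG2 cells (2,000/well), attached overnight, exposed to compound 5 hr at 37C, then Mito-MPS dye 30 min. Fluorescence read for monomers (490/535 nm) and aggregates (540/590 nm).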

[19] = Cellular Toxicity (caspase-3) NIH 3T3 (AID 666); conditions: NIH 3T3 caspase-3 activation, apoptosis/toxicity; series mostly up to 92.2 µM;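 further: caspase signal read after 16 h compound exposure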
How it was run: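 Luminescence from aminoluciferin released by caspase-3/7 cleavage of a peptide substrate served as read-out. Mouse fibroblast NIH 3T3 cells were exposed to compounds over a concentration range for 16 hours, and AC50 values came from standard Hill modelling.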

[20] = Cellular Toxicity (caspase-3) H-4-II-E (AID 663); conditions: H-4-II-E rat hepatoma; Potency: caspase-3 activation; series mostly up to 92.2 µM;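 further: cells exposed to compound for 16 hr before readout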
How it was run: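 Rat hepatoma H-4-II-E cells (1500/well) plated 5 hr, then exposed to compound titrations for 16 hr at 37 °C. Caspase-Glo 3/7 luminescence read after 20 min at RT; data normalized to DMSO and 100 uM tamoxifen, AC50 from Hill fits.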

SMILES	Potency [1]	Potency [2]	outcome [3]	outcome [4]	Potency [5]	Potency [6]	outcome [7]	max response [8]	outcome [9]	activity change % (negative = inhibition) [10]	Potency [11]	max response [12]	max response [13]	Potency [14]	Potency [15]	Potency [16]	Potency [17]	Potency [18]	Potency [19]	Potency [20]
O=[N+]([O-])c1cccc(O)c1	> 92 µM (inactive)	inactive	inactive	inactive	inactive	inactive	inactive	0.893%	inactive	6.02% (inactive)	inactive	-0.267% (inactive)	-8.12% (inactive)							
O=C(O)CCl	> 92 µM (inactive)	inactive	inactive	inactive	inactive	inactive	inactive	-10.2%	inactive	-0.364% (inactive)	inactive	1.47% (inactive)	-4.45% (inactive)	inactive	inactive	inactive	inactive	inactive		
Nc1ncc([N+](=O)[O-])s1	> 92 µM (inactive)	inactive		inactive	inactive	inactive	inactive	0.224%	inactive	-7.23% (inactive)	inactive		-7.17% (inactive)	inactive	inactive	inactive		inactive	inactive	
c1ccc2c(c1)CCNC2	> 92 µM (inactive)	inactive	inactive	inactive	inactive	inactive	inactive	-9.85%	inactive		inactive	5.02% (inactive)	1.81% (inactive)	inactive	inactive		inactive	inactive	inactive	inactive
[O-][Cl+2]([O-])O	> 92 µM (inactive)	inactive		inactive	inactive	inactive	inactive	6.62%	inactive			27.9% (inactive)	-5.12% (inactive)	inactive	inactive	inactive	inactive	inactive	inactive	inactive
Nc1ccc([N+](=O)[O-])cc1[N+](=O)[O-]	> 92 µM (inactive)	inactive	inactive	inactive	inactive	inactive	inactive	-7.45%	inactive	0.221% (inactive)	0.944 µM (active)	-10.3% (inactive)	2.24% (inactive)			inactive	18.8 µM (active)	33.5 µM (active)	inactive	inactive
N#CC(O)c1ccccc1 (stereo not drawn)	> 92 µM (inactive)	inactive	inactive	inactive	inactive	inactive	inactive	-0.409%	inactive	8.13% (inactive)	inactive	12.9% (inactive)	2.16% (inactive)	inactive	inactive	inactive		inactive	inactive	
